Results on 37 molecules are retold here after PubChem BioAssay (Tox21).

Where “and” joins values, the source holds several entries; their conditions need not be identical. Identical values can stand only once. Records with an inconclusive call do not appear. Where a call stands in place of a potency, no number is given. A structure can be active in one record and inactive in another. Calls of active or inactive are those of the source. Calls come from the whole dose curve; as a rule, active = well fitted cell-killing curve with a large enough effect in the repeat runs; inconclusive = weak or mixed curves; inactive = no such curve, though single readings can be large or run the other way.

The first assay in a line: qHTS assay for identifying genotoxic compounds that show differential cytotoxicity against isogenic chicken DT40 cell lines with known DNA damage response pathways - Rad54/Ku70 mutant cell line (AID 743015). Note: nearly all actives have a fitted effect of over 60% in size. Note: potency is the fitted concentration of half-maximal effect. The note with it: DT40 Rad54/Ku70 mutant viability, CellTiter-Glo, 40 h; series mostly up to 66.8 µM.
In the case of `C=N[C@@H](C(=O)N[C@@H]1C(=O)N2[C@@H]1SC(C)(C)[C@@H]2C(=O)O)c1ccccc1`, the Potency result is “inactive”.

`O=C(O)/C=C/C(=O)Nc1ccc(S(=O)(=O)Nc2nccs2)cc1`: the Potency entry is “inactive”.

Regarding `O=c1[nH]c(=O)n([C@H]2C[C@H](O)[C@@H](CO)O2)cc1/C=C/Br`, the Potency entry is “inactive”.

With `C[C@H](O)CN(C)C`, the Potency entry was “inactive”.

Turning to `O=C1CC[C@@H](C(=O)N[C@H]2C[C@@H]2c2ccccc2)N1`, the Potency result was “inactive”.

`CC(C)C[C@H](NC(=O)[C@@H](COC(C)(C)C)NC(=O)[C@H](Cc1ccc(O)cc1)NC(=O)[C@H](CO)NC(=O)[C@H](Cc1c[nH]c2ccccc12)NC(=O)[C@H](Cc1cnc[nH]1)NC(=O)[C@@H]1CCC(=O)N1)C(=O)N[C@@H](CCCN=C(N)N)C(=O)N1CCC[C@H]1C(=O)NNC(N)=O`: the Potency entry is “inactive”.

In the case of `NC[C@H]1O[C@H](O[C@H]2[C@H](O)[C@@H](O[C@H]3O[C@H](CO)[C@@H](O)[C@H](N)[C@H]3O)[C@H](N)C[C@@H]2N)[C@H](N)C[C@@H]1O`, the Potency result was “inactive”.

As to `FC(F)(F)COCC(F)(F)F`, the Potency entry is “inactive”.

In the case of `NCC[C@H](O)C(=O)N[C@@H]1C[C@H](N)[C@@H](O[C@H]2O[C@H](CN)CC[C@H]2N)[C@H](O)[C@H]1O[C@H]1O[C@H](CO)[C@@H](O)[C@H](N)[C@H]1O`, the Potency entry is “inactive”.

For the molecule `CC(C)Cc1ccc([C@H](C)C(=O)O)cc1`, the Potency result was “inactive”.

Regarding `O=P(O)(O)C(O)(Cn1ccnc1)P(=O)(O)O`, the Potency entry is “inactive”.

In the case of `NCC(O)CC(=O)O` (centres undefined), the Potency entry is “inactive”.

Take `CNCC(=O)N[C@@H](CCCN=C(N)N)C(=O)N[C@H](C(=O)N[C@@H](Cc1ccc(O)cc1)C(=O)N[C@H](C(=O)N[C@@H](Cc1cnc[nH]1)C(=O)N1CCC[C@H]1C(=O)N[C@@H](C)C(=O)O)C(C)C)C(C)C`: the Potency entry is “inactive”.

Regarding `CCC(NC(C)C)C(O)c1ccc(O)c(O)c1` (centres undefined), the Potency result was “inactive”.

`CCCOC(=O)c1ccc(O)cc1`: the Potency result is “inactive and 65.5 µM (active)”.

On to `CC12CCC(C[N+](C)(CCC[N+](C)(C)C)C1)C2(C)C` (centres undefined), for which the Potency result was “inactive”.

Turning to `COc1ccc(/C=N/NC(=O)c2ccncc2)c(C(=O)O)c1OC`, the Potency entry was “inactive”.

Take `O=C1[O][Bi][O]c2ccccc21`: the Potency entry was “inactive”.

Regarding `CC(=NCc1ccccc1)c1ccccc1O`, the Potency entry is “inactive”.

In the case of `C[C@H](NCCc1ccc(O)cc1)[C@H](O)c1ccc(O)cc1`, the Potency result was “inactive”.

In the case of `CCCC(CCC)C(=O)OC1C[C@H]2CC[C@@H](C1)[N+]2(C)C` (some centres undefined), the Potency result is “inactive”.

For `CC(C)(S)C(=O)N[C@@H](CS)C(=O)O`, the Potency result was “inactive”.

As to `NC(=O)[C@H]1O[C@@H](O)[C@H](O)[C@@H](O)[C@@H]1O`, the Potency result is “inactive”.

As to `CCCCCCCCCCCCCC(=O)OCC(COP(=O)([O-])OCC[N+](C)(C)C)OC(=O)CCCCCCCCCCCCC` (centres undefined), the Potency entry was “inactive”.

In the case of `CCN(CC)C(=O)c1cccnc1`, the Potency entry is “inactive”.

As to `CC(C)(COP(=O)(O)OP(=O)(O)OC[C@H]1O[C@@H](n2cnc3c(N)ncnc32)[C@H](O)[C@@H]1OP(=O)(O)O)C(O)C(=O)NCCC(=O)NCCS` (some centres undefined), the Potency result was “inactive”.

As to `NC(=S)NS(=O)(=O)c1ccc(N)cc1`, the Potency entry is “inactive”.

As to `c1ccc2cc3c4ccccc4c4ccccc4c3cc2c1`, the Potency entry is “inactive”.

For the molecule `C[S+](CC[C@H](N)C(=O)O)C[C@H]1O[C@@H](n2cnc3c(N)ncnc32)[C@H](O)[C@@H]1O` (some centres undefined), the Potency result is “inactive”.

As to `CC(C)(C)C(=O)OCC(=O)[C@H]1CC[C@H]2[C@@H]3CCC4=CC(=O)CC[C@]4(C)[C@H]3CC[C@]12C`, the Potency result was “inactive”.

Take `CC(=O)Nc1ccc(OC(C)=O)cc1`: the Potency result was “inactive”.

Regarding `C=CC(N)CCC(=O)O` (centres undefined), the Potency result was “inactive”.

For `Cc1c(N)nc([C@H](CC(N)=O)NC[C@H](N)C(N)=O)nc1C(=O)N[C@H](C(=O)N[C@H](C)[C@@H](O)[C@H](C)C(=O)N[C@H](C(=O)NCCc1nc(-c2nc(C(=O)NCCCCN=C(N)N)cs2)cs1)[C@@H](C)O)[C@@H](O[C@@H]1O[C@@H](CO)[C@@H](O)[C@H](O)[C@@H]1O[C@H]1O[C@H](CO)[C@@H](O)[C@H](OC(N)=O)[C@@H]1O)c1cnc[nH]1`, the Potency was 211 nM (active) and 37.6 nM (active).

Take `CCOC(=O)COc1ccc2c(=O)cc(-c3ccccc3)oc2c1`: the Potency is 29.8 µM (active).

For `CO/N=C(\C(=O)N[C@@H]1C(=O)N2C(C(=O)[O-])=C(C[n+]3ccc(N)n3CCO)CS[C@H]12)c1csc(N)n1`, the Potency entry was “inactive”.

With `NC(=O)CC[C@@H]1NC(=O)[C@H](Cc2ccccc2)NC(=O)[C@H](Cc2ccc(O)cc2)NC(=O)[C@@H](N)CSSC[C@@H](C(=O)N2CCC[C@H]2C(=O)N[C@@H](CCCN=C(N)N)C(=O)NCC(N)=O)NC(=O)[C@H](CC(N)=O)NC1=O`, the Potency entry was “inactive”.

Regarding `Cc1onc(-c2c(F)cccc2Cl)c1C(=O)N[C@@H]1C(=O)N2[C@@H]1SC(C)(C)[C@@H]2C(=O)O`, the Potency entry is “inactive”.

The next assay is described as follows: qHTS assay to identify small molecule antagonists of the androgen receptor (AR) signaling pathway - cell viability counter screen (AID 743033; note: nearly all actives have a fitted effect of over 45% in size). The note with it: AR-bla HEK293 viability, CellTiter-Glo luminescence, 16 h; series mostly up to 58.5 µM. For orientation: qHTS replaces the single test concentration by a dilution series.
With `C=N[C@@H](C(=O)N[C@@H]1C(=O)N2[C@@H]1SC(C)(C)[C@@H]2C(=O)O)c1ccccc1`, the Potency entry was “inactive”.

As to `O=C(O)/C=C/C(=O)Nc1ccc(S(=O)(=O)Nc2nccs2)cc1`, the Potency result was “inactive”.

For `O=c1[nH]c(=O)n([C@H]2C[C@H](O)[C@@H](CO)O2)cc1/C=C/Br`, the Potency entry is “inactive”.

Consider `C[C@H](O)CN(C)C`, for which the Potency entry is “inactive”.

`O=C1CC[C@@H](C(=O)N[C@H]2C[C@@H]2c2ccccc2)N1`: the Potency result was “inactive”.

For `CC(C)C[C@H](NC(=O)[C@@H](COC(C)(C)C)NC(=O)[C@H](Cc1ccc(O)cc1)NC(=O)[C@H](CO)NC(=O)[C@H](Cc1c[nH]c2ccccc12)NC(=O)[C@H](Cc1cnc[nH]1)NC(=O)[C@@H]1CCC(=O)N1)C(=O)N[C@@H](CCCN=C(N)N)C(=O)N1CCC[C@H]1C(=O)NNC(N)=O`, the Potency result is “inactive”.

With `NC[C@H]1O[C@H](O[C@H]2[C@H](O)[C@@H](O[C@H]3O[C@H](CO)[C@@H](O)[C@H](N)[C@H]3O)[C@H](N)C[C@@H]2N)[C@H](N)C[C@@H]1O`, the Potency entry is “inactive”.

As to `FC(F)(F)COCC(F)(F)F`, the Potency entry was “inactive”.

As to `NCC[C@H](O)C(=O)N[C@@H]1C[C@H](N)[C@@H](O[C@H]2O[C@H](CN)CC[C@H]2N)[C@H](O)[C@H]1O[C@H]1O[C@H](CO)[C@@H](O)[C@H](N)[C@H]1O`, the Potency entry is “inactive”.

With `CC(C)Cc1ccc([C@H](C)C(=O)O)cc1`, the Potency result is “inactive”.

In the case of `O=P(O)(O)C(O)(Cn1ccnc1)P(=O)(O)O`, the Potency entry was “inactive”.

For `NCC(O)CC(=O)O` (centres undefined), the Potency result was “inactive”.

For the molecule `CNCC(=O)N[C@@H](CCCN=C(N)N)C(=O)N[C@H](C(=O)N[C@@H](Cc1ccc(O)cc1)C(=O)N[C@H](C(=O)N[C@@H](Cc1cnc[nH]1)C(=O)N1CCC[C@H]1C(=O)N[C@@H](C)C(=O)O)C(C)C)C(C)C`, the Potency result was “inactive”.

For `CCC(NC(C)C)C(O)c1ccc(O)c(O)c1` (centres undefined), the Potency result was “inactive”.

On to `CCCOC(=O)c1ccc(O)cc1`, for which the Potency entry is “inactive”.

In the case of `CC12CCC(C[N+](C)(CCC[N+](C)(C)C)C1)C2(C)C` (centres undefined), the Potency entry is “inactive”.

Regarding `COc1ccc(/C=N/NC(=O)c2ccncc2)c(C(=O)O)c1OC`, the Potency result was “inactive”.

`O=C1[O][Bi][O]c2ccccc21`: the Potency result is “inactive”.

As for `CC(=NCc1ccccc1)c1ccccc1O`, the Potency entry was “inactive”.

For `C[C@H](NCCc1ccc(O)cc1)[C@H](O)c1ccc(O)cc1`, the Potency result was “inactive”.

In the case of `CCCC(CCC)C(=O)OC1C[C@H]2CC[C@@H](C1)[N+]2(C)C` (some centres undefined), the Potency result was “inactive”.

On to `CC(C)(S)C(=O)N[C@@H](CS)C(=O)O`, for which the Potency result is “inactive”.

On to `NC(=O)[C@H]1O[C@@H](O)[C@H](O)[C@@H](O)[C@@H]1O`, for which the Potency entry is “inactive”.

Take `CCCCCCCCCCCCCC(=O)OCC(COP(=O)([O-])OCC[N+](C)(C)C)OC(=O)CCCCCCCCCCCCC` (centres undefined): the Potency entry was “inactive”.

Turning to `CCN(CC)C(=O)c1cccnc1`, the Potency entry was “inactive”.

Take `CC(C)(COP(=O)(O)OP(=O)(O)OC[C@H]1O[C@@H](n2cnc3c(N)ncnc32)[C@H](O)[C@@H]1OP(=O)(O)O)C(O)C(=O)NCCC(=O)NCCS` (some centres undefined): the Potency entry was “inactive”.

Turning to `NC(=S)NS(=O)(=O)c1ccc(N)cc1`, the Potency entry is “inactive”.

Take `c1ccc2cc3c4ccccc4c4ccccc4c3cc2c1`: the Potency result was “inactive”.

As for `C[S+](CC[C@H](N)C(=O)O)C[C@H]1O[C@@H](n2cnc3c(N)ncnc32)[C@H](O)[C@@H]1O` (some centres undefined), the Potency entry is “inactive”.

On to `CC(C)(C)C(=O)OCC(=O)[C@H]1CC[C@H]2[C@@H]3CCC4=CC(=O)CC[C@]4(C)[C@H]3CC[C@]12C`, for which the Potency result was “inactive”.

As for `CC(=O)Nc1ccc(OC(C)=O)cc1`, the Potency entry was “inactive”.

Consider `C=CC(N)CCC(=O)O` (centres undefined), for which the Potency result was “inactive”.

With `Cc1c(N)nc([C@H](CC(N)=O)NC[C@H](N)C(N)=O)nc1C(=O)N[C@H](C(=O)N[C@H](C)[C@@H](O)[C@H](C)C(=O)N[C@H](C(=O)NCCc1nc(-c2nc(C(=O)NCCCCN=C(N)N)cs2)cs1)[C@@H](C)O)[C@@H](O[C@@H]1O[C@@H](CO)[C@@H](O)[C@H](O)[C@@H]1O[C@H]1O[C@H](CO)[C@@H](O)[C@H](OC(N)=O)[C@@H]1O)c1cnc[nH]1`, the Potency result is “inactive”.

Take `CCOC(=O)COc1ccc2c(=O)cc(-c3ccccc3)oc2c1`: the Potency entry was “inactive”.

Take `CO/N=C(\C(=O)N[C@@H]1C(=O)N2C(C(=O)[O-])=C(C[n+]3ccc(N)n3CCO)CS[C@H]12)c1csc(N)n1`: the Potency result was “inactive”.

In the case of `NC(=O)CC[C@@H]1NC(=O)[C@H](Cc2ccccc2)NC(=O)[C@H](Cc2ccc(O)cc2)NC(=O)[C@@H](N)CSSC[C@@H](C(=O)N2CCC[C@H]2C(=O)N[C@@H](CCCN=C(N)N)C(=O)NCC(N)=O)NC(=O)[C@H](CC(N)=O)NC1=O`, the Potency entry was “inactive”.

Take `Cc1onc(-c2c(F)cccc2Cl)c1C(=O)N[C@@H]1C(=O)N2[C@@H]1SC(C)(C)[C@@H]2C(=O)O`: the Potency entry was “inactive”.
